Screening data: PubChem, National Center for Advancing Translational Sciences (NCATS)
Most compounds without a hit are left out; they make up all but 1.2% or so of the library.
VDR inh: inhibitors of human vitamin D receptor; AID 504847; Potency, µM, actives largely listed as inhibitors; P11473; hit rate 0.93% among 400,000; VDR-SRC2-3 peptide fluorescence polarization, 2 h
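Inhibition of the VDR/SRC2-3 peptide interaction is quantified by fluorescence polarization. Compounds (23 nl, pintool) incubate with the reagents for 2 hours at ambient room temperature.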
GCN5L2 inh: blocks human GCN5L2 histone acetyltransferase. Potency, µM (titrated, usually from 58.9 µM), actives largely listed as inhibitors. hit rate 0.21% among 390,000. GCN5L2 HAT assay, ThioGlo1 CoA-SH fluorescence. Q92830
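Preincubate 20nM GCN5L2 with compound 15 min, RT → add 50uM ThioGlo1 + 75uM H3(1-25) + 70uM acetyl-CoA → read fluorescence 0 and 20 min. Primary qHTS; fluorescent artifacts likely.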
TexasRed fluor: counter-screen for TRb-SRC2 inhibitors: fluorescence interference | TRb/SRC2 Texas Red total fluorescence interference | Potency, µM (series often up to 106 µM) | hit rate 0.29% among 280,000 | AID 1479; active = well fitted curve in either direction with a large enough effect; inconclusive = small, poorly fitted or top-dose-only effect
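Flags fluorescent or light-absorbing compounds by total fluorescence, S + 2P, at 555 nm excitation and 632 nm emission. Mixture: 20 nM Texas Red SRC2 peptide, 0.6 uM human TRb LBD, 1 uM T3, 5% DMSO; compound exposure 5 h at ambient temperature.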
RGS12 GoLoco inh: RGS12 GoLoco-Gai1 interaction inhibition | Potency, µM (highest dose often 61.6 µM), usual class: inhibitors | AID 880 | Gai1:RGS12 GoLoco peptide FP, rhodamine, 10 min | hit rate 0.44% among 230,000; active = well fitted inhibition curve with a large enough effect, not every such curve was filed as active; inactive = no such curve, though single readings can be large or run the other way; note: nearly all actives have a fitted effect of over 30% in size
TRb SRC2 PPI: inhibitors of human thyroid hormone receptor beta-SRC2 interaction | P10828 | TRbeta-SRC2 peptide binding, fluorescence polarization; receptor liganded with 1 µM T3 | Potency, µM (doses to about 106 µM), most hits filed as inhibitors | hit rate 0.065% among 280,000 | AID 1469; note: nearly all actives have a fitted effect of over 50% in size
Target sequence (P10828 whole entry, looked up): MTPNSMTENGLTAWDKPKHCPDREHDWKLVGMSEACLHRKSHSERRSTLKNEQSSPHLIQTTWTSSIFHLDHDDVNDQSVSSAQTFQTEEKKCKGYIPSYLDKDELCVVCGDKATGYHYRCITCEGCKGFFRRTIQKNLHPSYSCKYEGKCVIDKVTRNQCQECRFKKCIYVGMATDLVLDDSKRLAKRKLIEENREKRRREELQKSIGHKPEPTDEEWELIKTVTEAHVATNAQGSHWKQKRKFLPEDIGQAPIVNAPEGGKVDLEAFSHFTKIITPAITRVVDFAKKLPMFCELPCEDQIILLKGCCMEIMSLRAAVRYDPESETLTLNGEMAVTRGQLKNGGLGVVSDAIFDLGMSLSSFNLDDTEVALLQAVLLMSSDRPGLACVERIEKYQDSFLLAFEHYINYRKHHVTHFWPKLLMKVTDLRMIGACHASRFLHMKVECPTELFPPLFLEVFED
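Assay buffer: 20 mM Tris-HCl, 100 mM NaCl, 10% glycerol, 1 mM EDTA, 0.01% NP-40, 1 mM DTT, 1 uM T3, 5% DMSO; TRb LBD 0.6 uM, Texas Red SRC2 20 nM; FP after 5 hr.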
Hits are given with their value; 0 = inactive; ? = inconclusive; - = not tested or not shown; [ ] = remark or other dose. Unless noted, calls come from the whole dose curve; as a rule, active = well fitted curve in the direction sought with a large enough effect; inconclusive = small, poorly fitted or top-dose-only effect, or another doubt; inactive = no such curve, though single readings can be large; an effect the other way counts as inactive or inconclusive.

SMILES	VDR inh	GCN5L2 inh	TexasRed fluor	RGS12 GoLoco inh	TRb SRC2 PPI
CC(=O)Oc1cccc(C(=O)O)c1OC(C)=O	0	0	0	0	0
CCOC(=O)C(C)Sc1nc2c(c(=O)[nH]c(=O)n2C)n1Cc1ccc(Cl)cc1 (configuration not stated)	89µM	0	0	0	0
Cc1ccc(C(=O)NCC(=O)OCC(=O)c2ccc3ccccc3c2)cc1	0	-	-	-	-
C=CCOC(=O)NC(c1ccc(F)c(F)c1)C(C(=O)CCl)C(=O)OC (configuration not stated)	45µM	-	0	0	0
CCc1ccc(/C=C/c2c[nH]c3ccccc23)[n+](CC)c1	0	0	0	6.31µM	0
CSc1nc2c(c(=O)[nH]1)C(c1cccc(F)c1F)CC(=O)N2 (configuration not stated)	0	0	0	-	0
COc1cc(-c2nc(S(=O)(=O)c3ccc(C)cc3)c(N3CCOCC3)o2)cc(OC)c1OC	79µM	0	0	0	0
CC(/C=C1\SC(=S)N(c2ccc(C(=O)O)cc2)C1=O)=C\c1ccccc1	89.1µM	0	0	0	0
C[N+](C)(C)CCN(Cc1ccc(Cl)cc1)c1ccccn1	0	0	0	6.3µM	0
Cc1coc2c1C(=O)C(=O)c1c-2ccc2c(C)cccc12	?	0	0	0	0
COC(=O)[C@@H]1C[C@H]1[C@@H](NC(=O)c1ccccc1)c1ccccc1	0	0	0	0	0
CCOc1cc(/C=C2/C(=N)N3C(=NC2=O)SN=C3S(C)(=O)=O)ccc1OS(=O)(=O)c1ccccc1	25.1µM	?	-	-	-
O=C(CC(Sc1ccc(Br)cc1)C(=O)O)c1ccc(Br)cc1 (configuration not stated)	-	0	-	-	-
COc1ccc(OC)c(Nc2nc(=O)c3cccnc3s2)c1	45µM	?	0	25µM	0
O=C(O)c1cc(-c2ccco2)nn1-c1cccc(Cl)c1	0	?	0	0	0
CS(=O)(=O)c1ccc(C(=O)OCC(=O)NCC2CCCO2)cc1[N+](=O)[O-] (configuration not stated)	0	-	-	-	-
COc1ccc(C(=O)Nc2cc(C(=O)c3ccccc3)c(C)oc2=O)cc1	31.6µM	0	0	0	0
NC(=O)NCCS[C@H]1CCCC[C@@H]1O	-	-	-	0[14.2 µM]	-
C=CC1=C2C=C(C3CC3)N(Cc3ccccc3)C=C2C(=O)C(C)(OC(=O)c2ccco2)C1=O (configuration not stated)	-	-	0[11.2 µM]	0[14.2 µM]	0[11.2 µM]
CCOC(=O)C1=C(C)N=c2s/c(=C/c3ccc(OCC(=O)O)cc3)c(=O)n2C1c1ccc(OC)cc1OC (configuration not stated)	0	0	-	-	-
O=C(NCc1ccccc1)c1ccc2nc(-c3ccco3)c(-c3ccco3)nc2c1	40µM	?	?	0	0
CCCCS(=O)(=O)N1CCc2nc(-c3ccc(OC)cc3C)c3c(c2C1)CO[C@@H](c1ccccc1)C3	-	-	0[11.2 µM]	0[14.2 µM]	0[11.2 µM]
CCCN1C(=O)c2ccccc2NC1c1ccc(OC)c(COc2cccc(OC)c2)c1 (configuration not stated)	0	-	-	-	-
COc1ccccc1N=Nc1[nH]c2ccc(C)cc2c1O	0	0	0	3.5µM	0
Cc1c(C(=O)N(C)C2CCCCC2)sc2nc3ccc(N)cc3n12	0	0	0	0	0
SMILES	VDR inh	GCN5L2 inh	TexasRed fluor	RGS12 GoLoco inh	TRb SRC2 PPI
Cc1oc(=O)c(NC(=O)c2cccc(Cl)c2)cc1C(=O)c1ccccc1	39.8µM	0	0	0	0
CC(C)(C)c1ccc(O)c(CN(Cc2cc(C(C)(C)C)ccc2O)c2ccccc2)c1	-	-	-	0[14.2 µM]	-
CCOc1ccccc1NC(=O)Cc1coc2c(C)c(C)ccc12	0	0	35.5µM[quencher]	-	0
Cc1[nH]c2ccccc2c1C(=O)CN1C(=O)C(=O)N(C2CCCC2)C1=O	0	0	0	0	0
Cc1ccc(NC(=O)Cc2ccccc2Cl)cc1S(=O)(=O)N(C)C	0	0	0.1µM[quencher]	0	0
CCOc1ccc(C(=O)OC(C)C(=O)N2CCN(Cc3ccccc3)CC2)cc1 (configuration not stated)	0	0	-	-	-
CN(C)c1nc(=NCc2ccco2)ss1	28.2µM	0	0	0	0
CC(=O)OC1C=C[C@]2(C)C(CC(OC(C)=O)[C@@]3(C)C4=CC(=O)OC(c5ccoc5)[C@]4(C)CCC23)C1(C)C (some centres not stated)	56µM	0	0	0	0
CC(=O)OCCCCCCCCCCC[N+]1(C)CCCCC1	0	0	0	0	0
c1csc(CNc2ncncc2-c2ccoc2)c1	50µM	0	-	0	-
Cc1ccc(/C=C/C(=O)c2ccccc2O)cc1	?	0	0	0	0
Cc1cccc2sc(N(CCCN(C)C)C(=O)c3ccc4ncsc4c3)nc12	0	0	-	-	-
COc1ccc(OCCCn2c(CCNC(=O)C3CCCCC3)nc3ccccc32)cc1	0	-	-	-	-
CC(SCc1cc(=O)n2c([nH]c3ccccc32)c1C#N)C(=O)O (configuration not stated)	79µM	0	0	0	0
N#CC(C#N)=C1C=CC=CN1/C(=C\c1ccco1)C(=O)c1ccc(Br)cc1	10µM	0	0	0	0
COC(=O)c1c(NC(=O)CN2C(=O)c3ccccc3C2=O)sc(Cc2ccc3c(c2)OCO3)c1C	0	0	0	0	0
CCOC(=O)c1ccc(CNc2ncnc3nc[nH]c23)cc1	0	-	-	-	-
COC(=O)c1c(Cl)nn(C)c1S(=O)(=O)NC(=O)Nc1nc(OC)cc(OC)n1	-	-	0	-	0
CN(C)CC1CCC/C(=C\c2ccc(OC(=O)/C=C/c3ccccc3)cc2)C1=O (configuration not stated)	79µM	-	-	-	-
COc1cc(C=C2C(=O)c3ccccc3C2=O)ccc1O	0	0	0	0	0
O=C(O)CN1C(=O)/C(=C\c2cccc(OCc3ccccc3)c2)SC1=S	56µM	0	-	-	-
COc1cc(/C=C2/C(=O)ON=C2c2ccccc2)ccc1O	50.1µM	0	0	0	0
Cc1noc(C)c1C(=O)N1CCC[C@@]2(CCN(c3cccc(-c4ccccc4)c3)C2)C1	39.8µM	0	-	0	-
COc1cc(/C=N/N2C(=O)C3C4c5ccccc5C(c5ccccc54)C3C2=O)ccc1O (configuration not stated)	0	0	0.891µM[quencher]	0	0
COC(=O)N/N=C/c1cc(N=Nc2ccccc2Cl)ccc1O	0	0	39.8µM[quencher]	0	?
CCC/C(O)=C1\C(=O)CC(C)(C)CC1=NCCO	0	0	0	0	0
